Assay results reported in paper PMC4336329 (PLoS ONE, 2015).
Out of some 310,000 compounds screened, about 14,000 (4.5%) showed an effect of 50% or more. Effects have a minus sign here. For the sample, strong results were picked, then their nearest neighbours and some compounds at random.

target: human ether-à-go-go-related gene (hERG) potassium channel (human, UniProt Q12809); assay: primary screen, population patch clamp on CHO cells stably expressing hERG; higher = less effect of the substance
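Note: peak tail current of the secondary pulse compared with the same well before compound.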

human ether-à-go-go-related gene (hERG) potassium channel, sequence (Q12809 whole entry, looked up): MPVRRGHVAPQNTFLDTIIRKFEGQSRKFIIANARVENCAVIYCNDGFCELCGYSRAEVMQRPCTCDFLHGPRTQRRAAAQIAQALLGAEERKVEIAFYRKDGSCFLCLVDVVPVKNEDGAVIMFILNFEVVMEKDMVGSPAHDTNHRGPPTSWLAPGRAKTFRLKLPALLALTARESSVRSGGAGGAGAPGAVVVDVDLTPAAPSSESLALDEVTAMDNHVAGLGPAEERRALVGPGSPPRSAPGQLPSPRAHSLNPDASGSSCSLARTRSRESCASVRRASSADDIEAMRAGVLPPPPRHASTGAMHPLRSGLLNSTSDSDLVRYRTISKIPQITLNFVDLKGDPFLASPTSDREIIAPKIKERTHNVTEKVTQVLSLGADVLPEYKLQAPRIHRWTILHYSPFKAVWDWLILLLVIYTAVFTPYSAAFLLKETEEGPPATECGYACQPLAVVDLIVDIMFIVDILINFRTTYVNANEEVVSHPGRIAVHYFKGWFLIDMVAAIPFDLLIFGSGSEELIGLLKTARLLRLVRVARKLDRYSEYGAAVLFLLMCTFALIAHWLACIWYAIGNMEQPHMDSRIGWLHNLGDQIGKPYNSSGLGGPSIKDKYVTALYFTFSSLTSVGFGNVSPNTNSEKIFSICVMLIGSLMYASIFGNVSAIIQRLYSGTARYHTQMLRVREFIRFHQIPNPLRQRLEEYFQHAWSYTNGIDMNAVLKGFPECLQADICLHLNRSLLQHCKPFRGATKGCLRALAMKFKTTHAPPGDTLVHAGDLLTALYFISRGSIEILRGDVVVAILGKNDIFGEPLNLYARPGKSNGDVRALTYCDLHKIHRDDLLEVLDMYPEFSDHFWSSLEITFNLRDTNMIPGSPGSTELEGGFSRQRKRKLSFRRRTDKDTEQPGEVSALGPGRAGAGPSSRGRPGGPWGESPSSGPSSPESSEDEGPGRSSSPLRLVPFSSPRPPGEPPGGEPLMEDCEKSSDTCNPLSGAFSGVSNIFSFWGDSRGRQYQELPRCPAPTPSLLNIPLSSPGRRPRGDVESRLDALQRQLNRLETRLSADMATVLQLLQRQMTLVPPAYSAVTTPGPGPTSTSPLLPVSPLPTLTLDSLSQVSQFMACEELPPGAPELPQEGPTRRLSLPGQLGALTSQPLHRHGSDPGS

Structure (SMILES) | hERG current change (%, negative = inhibition) at 10uM
Cc1ccccc1NCCC(=O)Nc1ccc(F)cc1 | -21.4%
COc1ccc(Oc2cccc(Cl)c2CNC(=O)c2ccccc2C(=O)O)cc1 | 4.98%
O=C(Nc1nccs1)c1cc2c(s1)CCCCC2 | 6.98%
O=C(CCC(=O)Nc1cccc(C(F)(F)F)c1)NCC1CCCO1 (stereo not shown) | 11.1%
CC1CCN(CC(O)COc2ccc(-c3ccccc3)cc2)CC1.Cl (stereo not shown) | -81%
CCCc1cc(=O)oc2cc(OCC(=O)N3CCC(C(=O)O)(c4ccccc4)CC3)ccc12 | 6.41%
NC(N)=Nc1ccc2[nH]c3c(c2c1)C[C@@]1(O)[C@H]2Cc4ccc(O)c5c4[C@@]1(CCN2CC1CC1)[C@H]3O5.O=C(O)C(F)(F)F | 6.85%
O=C(CCS(=O)(=O)c1ccc(F)cc1)N1CCN(c2ccccc2)CC1 | -23.2%
CN1C(C(=O)NCc2ccc(OC(F)(F)F)cc2)CC2Cn3c(nc4cc(Cl)c(Cl)cc43)C21 (stereo not shown) | -77.9%
C=CCn1c(O)c(C(C)=NCC2CCCO2)c(=O)[nH]c1=O (stereo not shown) | -6.3%
CCOC(=O)C1(CC2CC2)CCN(Cc2ccc3cccc(F)c3n2)CC1 | -48.3%
CCOc1cc(-c2nc3ccccc3s2)ccc1O | 4.57%
OCc1ccccc1N=c1ssnc1Cl | 15.9%
Fc1ccc(C2c3[nH]c4ccccc4c3CCN2Cc2cccn2-c2ncccn2)cc1 (stereo not shown) | -52.2%
O=c1[nH]nc(-c2ccc(NCCCO)c([N+](=O)[O-])c2)c2ccccc12 | -9.98%
Cc1cc(N2CCN(Cc3cn(C)nc3-c3cccc(Cl)c3)CC2)cc(C)n1 | -65%
COc1ccc(CC2(CO)CCN(CC3=CC[C@H]4C[C@@H]3C4(C)C)CC2)cc1 | -58.7%
CCOc1cc(C)c(S(=O)(=O)N2CCCC2)cc1C | -14.6%
C[N+]1(C)CCC(OC(=O)C(c2ccccc2)c2ccccc2)CC1.[I-] | 1.2%
CCCN(CCC)CC(O)COc1ccc([N+](=O)[O-])cc1 (stereo not shown) | -77.1%
Cc1ccc(S(=O)(=O)CC(=O)N2CCCC2)cc1 | -0.506%
O=C(CCc1nnc2ccc(NCc3ccccc3Cl)nn12)N1CCC2(CC1)OCCO2 | -67.7%
COC(=O)C(=Nc1ccccc1)/C(C(=O)C(=O)N(C)c1ccccc1)=C(\O)c1ccccc1 | 22.7%
CCCCCN(C(=O)CCC(=O)OCC(=O)c1ccc(CCC)cc1)c1c(N)n(CCCC)c(=O)[nH]c1=O | -61.5%
CCOC(=O)C1(CC2CCCCO2)CCN(S(=O)(=O)c2cccc(F)c2)CC1 (stereo not shown) | 29.8%
CCCCn1c(N)c(N(CCOC)C(=O)C2CC(=O)N(c3cccc(SC)c3)C2)c(=O)[nH]c1=O (stereo not shown) | 14.4%
OC1CCCN(CC(O)COc2ccc(-c3ccccc3)cc2)C1 (stereo not shown) | -52.9%
O=C(O)c1ccc(CSc2nnc(-c3cccnc3)n2-c2ccc(Br)cc2)cc1 | 15.1%

Structure (SMILES) | hERG current change (%, negative = inhibition) at 10uM
Cn1c(SCC(=O)NCc2ccc3c(c2)OCO3)nc2c(c1=O)SCC2 | -21%
O=C(N/N=C\c1cccnc1)C1c2ccccc2Oc2ccccc21 | 0.415%
O=C(CNC(=O)c1ccccc1)NCCc1ccc(O)c(O)c1 | 1.15%
COCCNC(=O)COc1ccc(C)c(C)c1 | 3.36%
O=C(NCC1CCCO1)c1cc(-c2ccncc2)nc2ccc(S(=O)(=O)N3CCOCC3)cc12 (stereo not shown) | -24.5%
COc1ccc(C(C(=O)NCCC(C)C)N(CCO)C(=O)c2snc(C(N)=O)c2N)cc1 (stereo not shown) | -1.26%
CCOC(=O)C1C(C)N=C2SCC(=O)N2C1c1cccc(Br)c1 (stereo not shown) | -12.6%
COCCn1c(C(C)C)nc2ccccc21 | 4.45%
N#CCc1c(C#N)c(N)nc(N2CCN(C=O)CC2)c1C#N | -10.8%
O=C(c1noc2c1CCCC2)N1CCc2c([nH]c3ccccc23)C1c1ccccn1 (stereo not shown) | -7.65%
Cn1c(SCc2nc(-c3ccccc3)no2)nnc1-c1ccco1 | -18.4%
CCN(CCCNC(=O)COc1cc(=O)n(C)c2ccccc12)c1cccc(C)c1 | -51%
S=C1NC[C@H](CC2CCCCC2)N1CC1CCCCC1 | -8.59%
C[N+]1(C)C2CCC1CC(OC(=O)c1ccco1)C2.[Br-] (stereo not shown) | 7.81%
CNC(=S)N1CCN(c2ccccc2OC)CC1 | 7.94%
Cl.c1ccc2c(N3CCOCC3)nc(N3CCOCC3)nc2c1 | -19.4%
COCC(=O)N1CCCC(C(=O)c2ccc3c4c(cccc24)CC3)C1 (stereo not shown) | -21.2%
COc1ccc(N2C(=S)N(C(=O)c3ccccc3)C(=Nc3ccccc3)C2=Nc2ccccc2)cc1 | -3.16%
CN(C)c1ccc(C2Nc3ccccc3C(=O)N2NS(C)(=O)=O)cc1 (stereo not shown) | 14.2%
COc1cccc(CN(C(=O)Cn2nnc(-c3ccccc3F)n2)C(C(=O)NC(C)(C)C)c2ccncc2)c1 (stereo not shown) | -18.7%
O=C(OCc1ccccc1Cl)C1CC(=O)N(Cc2ccco2)C1 (stereo not shown) | 11.4%
COc1cc(C2(c3ccc(O)c(OC)c3)C(=O)N(C)c3ccc(Br)cc32)ccc1O | -52.6%
CCOC(=O)C1CCN(CCC(=O)Nc2cc(C)ccc2C)CC1 | -10.7%
Cc1ccc2[nH]c(=O)c(CN(CCN3CCOCC3)C(=O)Nc3ccc(F)cc3)cc2c1 | -37%
COc1ccc(CNC(=O)C(C)N2CCN(S(=O)(=O)c3ccccc3F)CC2)cc1 (stereo not shown) | -15.9%
O=C(c1ccccc1)N1CCC(O)(c2ccc3c(c2)OCO3)CC1 | -12.4%
CN(CC(=O)Nc1ccccc1Cl)C(=O)COC(=O)c1cc([N+](=O)[O-])ccc1N1CCOCC1 | -44.4%
